Consider 51 compounds from PubChem BioAssay AID504332 (National Center for Advancing Translational Sciences (NCATS), 2011).

Hit rate of the full screen: of about 350,000 compounds, about 31,000 (8.9%) were called active. Not shown: some 15% with an inconclusive outcome. The sample holds actives, similar compounds and a random draw of the others, so the mix is not that of the screen. Values without a mark were called inactive. Calls come from the whole dose curve; as a rule, active = well fitted inhibition curve with a large enough effect; inconclusive = small, poorly fitted or top-dose-only effect; inactive = no such curve, though single readings can be large or run the other way.
% is set by controls: 0 for no effect and ±100 for the full control effect; potency is the fitted concentration of half-maximal effect.

Histone-lysine N-methyltransferase EHMT2 (Homo sapiens), sequence (Q96KQ7 913-1193 limits assumed): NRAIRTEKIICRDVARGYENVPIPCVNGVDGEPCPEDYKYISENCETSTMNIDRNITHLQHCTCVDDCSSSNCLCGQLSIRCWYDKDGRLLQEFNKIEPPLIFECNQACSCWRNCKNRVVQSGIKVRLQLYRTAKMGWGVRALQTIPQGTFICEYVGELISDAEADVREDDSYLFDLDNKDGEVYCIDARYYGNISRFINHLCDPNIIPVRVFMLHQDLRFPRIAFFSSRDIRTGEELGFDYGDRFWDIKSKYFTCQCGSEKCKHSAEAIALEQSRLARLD

The experiment concerns the target Histone-lysine N-methyltransferase EHMT2 (Homo sapiens) (UniProt Q96KQ7). The experiment in a line: qHTS Assay for Inhibitors of Histone Lysine Methyltransferase G9a. Note: nearly all actives have a fitted effect of over 75% in size. Particulars: G9a H3K9 monomethylation, AlphaScreen, 2 h; series mostly up to 59 µM; activity, negative = inhibition: at the top concentration. The essentials:
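Methyltransferase reactions run at room temperature for 2 h (20 nM enzyme, 500 nM biotin-H3K9 peptide, 20 uM SAM) after a 15 min compound preincubation; product detected by AlphaScreen beads and anti-H3K9me1 antibody.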
In the case of `Cc1nnc(N2CCC(C(=O)Nc3ccc(F)cc3)CC2)c2nn(-c3ccc(Cl)cc3)c(C)c12`, the “activity, negative = inhibition” value is -2.85%.

Regarding `c1coc(-c2nc3nc4ccccc4n3nc2-c2ccco2)c1`, the Potency was 10 µM (active).

For the compound `CCOC(=O)c1cnc2c(C)cc(Cl)cc2c1NCCc1ccc(OC)c(OC)c1`, the “activity, negative = inhibition” value is 0.754%.

Turning to `CCOc1ccc(/C=C/C(=O)N(CC)CC(=O)NCc2cccs2)cc1OC`, the activity, negative = inhibition was 7.69% [at 2.33 µM].

As for `c1ccc(CN2CCC(N=C3NN=C(c4ccc5c(c4)OCCO5)CS3)CC2)cc1`, the “activity, negative = inhibition” value is -3.44% [at 12.7 µM].

For the compound `CCOC(=O)CSc1nc2ccc(C)cc2[nH]1`, the “activity, negative = inhibition” value is -14.7%.

Consider `CC1=C(C(=O)Nc2cc(C)ccn2)C(c2cnn(C)c2)C2=C(CC(c3ccccc3)CC2=O)N1` (stereo unspecified), for which the “activity, negative = inhibition” value was 13.4%.

For `CCc1ccc(NC(=O)N2CCN(C(=O)c3nsc4ccccc34)CC2)cc1`, the “activity, negative = inhibition” value was 8.41%.

For `O=C(O)CSCc1nc2ccccc2s1`, the “activity, negative = inhibition” value is -10.2%.

As to `Cc1ccc(-c2cc(C(=O)N/N=C/C=C/c3ccco3)c3ccccc3n2)cc1C`, the Potency was 44.7 µM (active).

Take `COc1cc(C(=O)NCCS(=O)(=O)N2CCN(c3ccccc3)CC2)cc(OC)c1OC`: the “activity, negative = inhibition” value was -36.6%.

As for `C/C(=N\Nc1ncc(Cl)cc1Cl)c1cccs1`, the activity, negative = inhibition is -2.14% [at 102 µM].

`Cc1ccc(-c2nnc(Nc3ccc(OCC(N)=O)cc3)c3ccccc23)cc1S(=O)(=O)NCC1CCCO1` (stereo unspecified): the “activity, negative = inhibition” value was -44.6%.

For `CCCOc1ccc(-c2cccc(NS(=O)(=O)c3ccccc3)c2)nn1`, the “activity, negative = inhibition” value was -0.99%.

For `C/C(CC1CC(C)(C)OC1=O)=N/Nc1nc(-c2ccccc2)cs1` (stereo unspecified), the Potency is 3.16 µM (active).

`CCCOC(=O)c1ccc(N2C(=O)c3ccccc3C2=O)cc1`: the “activity, negative = inhibition” value was -5.76%.

Take `Cc1sc(NC(=O)c2ccc3ncsc3c2)c(C(N)=O)c1C`: the “activity, negative = inhibition” value was -49.7% [at 102 µM].

For `O=C(Nc1ccc(-c2csc(Nc3cccc(C(F)(F)F)c3)n2)cc1)c1cccc(C(F)(F)F)c1`, the activity, negative = inhibition was -6.74% [at 12.7 µM].

For `CN(C)c1ccnc2sc3c(=O)n(Cc4ccccc4)cnc3c12`, the “activity, negative = inhibition” value was 26.4% [at 0.501 µM].

As for `COc1ccccc1Nc1ncc(C(C)=O)c(C)n1`, the “activity, negative = inhibition” value was 20.8% [at 102 µM].

Consider `CCOC(=O)C(C)n1cnc2sc(C)c(C)c2c1=O` (stereo unspecified), for which the “activity, negative = inhibition” value is -9.24%.

Consider `Cc1ccccc1-n1nc(SCC(=O)O)sc1=S`, for which the Potency was 50.1 µM (active).

`Cc1ccccc1NC(=O)c1cc2c([nH]c1=O)CC(C)(C)CC2=O`: the “activity, negative = inhibition” value was 10.3%.

On to `COc1ccc(/C=C/C(=O)c2cc(Br)ccc(=O)c2O)cc1`, for which the Potency is 10 µM (active).

As for `CCN(CC(=O)Nc1ccccc1C(F)(F)F)C(=O)C1CCN(C(=O)Nc2ccccc2)CC1`, the “activity, negative = inhibition” value is 2.62%.

In the case of `COc1cc(OC)c(OC)cc1/C=C/c1nc2cc3ccccc3cc2c(=O)n1-c1ccc(F)c(Cl)c1`, the “activity, negative = inhibition” value was -13.5%.

For `Cc1nn(-c2ccccc2)c(Cl)c1/C=C/C(=O)c1ccc(O)cc1`, the Potency is 15.8 µM (active).

As for `O=C1C2CCCN2C(=O)N1CCCCN1CCN(c2cccc(C(F)(F)F)c2)CC1` (stereo unspecified), the activity, negative = inhibition was 2.49% [at 0.501 µM].

For `O=C(c1c(F)cccc1F)N1CCN(S(=O)(=O)c2ccc3c(c2)OCCO3)CC1`, the “activity, negative = inhibition” value is -0.69% [at 0.501 µM].

Consider `O=C(Nc1ccc(F)cc1F)c1cnn(-c2ccc(F)cc2)c1-n1cccc1`, for which the “activity, negative = inhibition” value was -3.52%.

For the compound `O=C(NNC(=S)Nc1ccccc1)c1cccc(S(=O)(=O)N2CCOCC2)c1`, the Potency was 31.6 µM (active).

On to `COC(=O)Cc1ccc(OC(=O)C2CCN(S(=O)(=O)c3ccc(OC)c(OC)c3)CC2)cc1`, for which the “activity, negative = inhibition” value is 13.8% [at 12.7 µM].

Consider `COC(=O)[C@]1(C)N[C@H](c2ccc(-c3ccc(Cl)c(Cl)c3)cc2)[C@@H]2C(=O)N(C)C(=O)[C@@H]21`, for which the “activity, negative = inhibition” value is 12.5% [at 2.33 µM].

`O=c1cnnc(Nc2ccccc2)[nH]1`: the “activity, negative = inhibition” value was 14.3% [at 102 µM].

Regarding `CC(CCc1ccccc1)NC(=O)COC(=O)c1ccc(F)cc1` (stereo unspecified), the “activity, negative = inhibition” value is -3.05% [at 102 µM].

As to `COc1cc(Cl)ccc1OCc1cc(C(=O)N(C)CCc2c(C)n[nH]c2C)no1`, the Potency is 39.8 µM (active).

As to `CCC(C)c1ccc(NC(=S)N2CCCC2)cc1` (stereo unspecified), the activity, negative = inhibition is 6.13% [at 102 µM].

With `CCOc1ccc(S(=O)(=O)N2CCN(C(=S)NCC3CCCO3)CC2)cc1` (stereo unspecified), the “activity, negative = inhibition” value is -5.51% [at 102 µM].

Consider `O=C(CCc1ccccc1)NCc1ccc2c(c1)CCN2C(=O)c1ccccc1`, for which the “activity, negative = inhibition” value is 2.34%.

On to `CC(=O)OC(COc1ccc(F)cc1)Cn1cnc2ccccc21` (stereo unspecified), for which the “activity, negative = inhibition” value was 5.88% [at 102 µM].

With `CCOc1ccc(N2C(=O)CSC2=NC#N)cc1`, the activity, negative = inhibition is -16.5% [at 12.7 µM].

Turning to `O=C(CCC(=O)c1ccccc1)NCc1cccc(C(F)(F)F)c1`, the “activity, negative = inhibition” value is 17.7%.

Turning to `Cc1ccc(C)c(N2CCN(C(=O)Cn3nc(C)c4sc5ccccc5c4c3=O)CC2)c1`, the Potency is 12.6 µM (active).

Take `CCOc1ccc(C2C(C(=O)O)c3ccccc3C(=O)N2CCN2CCOCC2)cc1` (stereo unspecified): the “activity, negative = inhibition” value is 1.66% [at 12.7 µM].

Take `CC(C)C(c1nnnn1CCc1ccccc1)N1CCN(C(=O)c2ccco2)CC1` (stereo unspecified): the “activity, negative = inhibition” value was 0.196% [at 102 µM].

With `CCN(CC(=O)Nc1ccc(OC)cc1)C(=O)CSCc1ccc(C)cc1`, the “activity, negative = inhibition” value is -8.18% [at 12.7 µM].

With `CN(CC(=O)NC1CCN(Cc2ccccc2)CC1)S(=O)(=O)c1ccc(Cl)s1`, the “activity, negative = inhibition” value is -1.26% [at 2.33 µM].

Turning to `Cc1cc(=O)[nH]c(SCC(=O)N2c3ccccc3CC2C)n1` (stereo unspecified), the “activity, negative = inhibition” value was -1.7% [at 12.7 µM].

As for `O=C(CCN1c2ccccc2Sc2ccccc21)Nc1ccccc1`, the Potency was 50.1 µM (active).

As to `COc1cccc(OCC(=O)Nc2ccccc2C(N)=O)c1`, the activity, negative = inhibition was 6.62% [at 12.7 µM].

On to `O=C(NCC1CCCO1)c1cc2c([nH]c3ccccc32)c(-c2ccc(F)cc2)n1` (stereo unspecified), for which the “activity, negative = inhibition” value is 6.78% [at 12.7 µM].
